The nature of experiment [1]: qHTS assay to identify small molecule phospholipidosis (PLD) inducers (AID 1259344; active = well fitted curve in the direction sought with a large enough effect; an effect the other way counts as inactive or inconclusive). The essentials: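 After 4 h attachment on collagen I, HepG2 cells were dosed with compound alongside LipidTOX Red, kept 24 h at 37 C, fixed, and imaged for lamellar phospholipid pits.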
On the technique in general: In qHTS, concentration-response curves come from the screen itself.

The nature of experiment [2]: qHTS assay to identify small molecule HDAC inhibitors (AID 1259364). Also: potency is read from the fitted curve at half-maximal effect.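 Also: wild-type HCT-116 cells with endogenous class I/II HDAC activity; nearly all actives have a fitted effect of over 45% in size.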 As to activity change, negative = inhibition: top concentration of the series differs between compounds. The essentials:
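HCT-116 wt cells, 1,500/well, overnight attach. Compounds (DMSO) 2 h, 37 °C. HDAC-Glo I/II, 30 min RT. Luminescence.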

The nature of experiment [3]: qHTS assay to identify small molecule HDAC inhibitors - cell viability counter screen (AID 1259365). Also: series mostly up to about 92 µM; nearly all actives have a fitted effect of over 50% in size. The essentials: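 To flag cytotoxic hits, 1,500 wild-type HCT-116 cells per well, plated the day before, receive test compounds for 2hr at 37 C before CellTiter-Glo reagent and a luminescence read.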
Experiment [4] in a line: qHTS assay to identify small molecule agonists of the sonic hedgehog signaling (Shh) pathway - cell viability counter screen (AID 1259366). Also: nearly all actives have a fitted effect of over 50% in size. The essentials: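 Fluorescence from CellTiter-Fluor reports live cells in this counter screen. NIH/3T3-derived Gli1-Luc reporter cells receive test compounds for 24hr at 37C; reagent goes in at 23hr.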
Experiment [5] in a line: qHTS assay to identify small molecule antagonists of the sonic hedgehog signaling (Shh) pathway - cell viability counter screen (AID 1259367). Also: nearly all actives have a fitted effect of over 55% in size. The essentials:
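Conditioned medium drove Shh signaling in 3T3 Gli1-Luc cells exposed to compounds at 37C and 5% CO2. Viability was determined from CellTiter-Fluor fluorescence, with reagent incubated 1 hr after 23 hr of treatment.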

Experiment [6] is described as follows: qHTS assay to identify small molecule agonists of the sonic hedgehog signaling (Shh) pathway (AID 1259368; calls by dose curve;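 also: NIH/3T3-derived 3T3Gli1-Luc cells carrying a stable Gli1-driven firefly luciferase reporter; series mostly up to about 92 µM; nearly all actives have a fitted effect of over 15% in size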). The essentials: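 Following a 24 hr incubation with DMSO-dissolved compounds at 37 C, 5% CO2, Gli1-Luc NIH/3T3-derived cells received luciferase reagent for 30 min at room temperature prior to luminescence measurement.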
Experiment [7] can be described thus: qHTS assay to identify small molecule antagonists of the sonic hedgehog signaling (Shh) pathway (AID 1259369; calls by dose curve; also: nearly all actives have a fitted effect of over 45% in size; also: potency is read from the fitted curve at half-maximal effect). The essentials: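 Read-out is luminescence from a firefly luciferase gene controlled by the Gli1 response element, in 3T3Gli1-Luc cells pre-incubated 4hr then exposed to compounds and conditioned medium for 24hr.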
In experiment [8] the target is Estrogen receptor beta (Homo sapiens) (UniProt Q92731). The experiment can be described thus: qHTS assay to identify small molecule agonists of the estrogen receptor beta (ER-beta) signaling pathway (AID 1259377; active = well fitted activation curve with a large enough effect in the signal ratio in the repeat runs, not every such curve was filed as active; the % refers to the signal ratio). The essentials: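 Screening used GripTite ER-beta-UAS-bla cells held in 2% charcoal-stripped FBS medium. After overnight (16 hr) compound incubation at 37C, beta-lactamase activity was detected with a FRET substrate by fluorescence.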
Sequence of Estrogen receptor beta (Homo sapiens) (Q92731 whole entry, looked up): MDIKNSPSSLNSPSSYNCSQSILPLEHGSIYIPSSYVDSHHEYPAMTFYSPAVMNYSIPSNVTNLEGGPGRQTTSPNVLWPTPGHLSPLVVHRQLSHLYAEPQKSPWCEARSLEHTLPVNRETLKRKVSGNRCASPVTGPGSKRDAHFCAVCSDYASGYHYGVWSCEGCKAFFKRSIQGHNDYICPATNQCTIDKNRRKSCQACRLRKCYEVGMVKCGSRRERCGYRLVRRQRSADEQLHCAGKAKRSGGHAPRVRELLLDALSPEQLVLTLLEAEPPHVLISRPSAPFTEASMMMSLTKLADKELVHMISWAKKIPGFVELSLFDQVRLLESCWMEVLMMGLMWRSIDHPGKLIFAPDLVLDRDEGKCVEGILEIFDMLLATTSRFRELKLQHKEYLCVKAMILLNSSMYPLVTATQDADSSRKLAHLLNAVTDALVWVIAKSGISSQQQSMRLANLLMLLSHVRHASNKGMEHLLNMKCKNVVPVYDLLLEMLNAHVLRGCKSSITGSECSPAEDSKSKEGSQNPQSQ

A short description of experiment [9]: qHTS assay to identify small molecule agonists of the androgen receptor (AR) signaling pathway in the presence of an antagonist - cell viability counter screen (AID 1259379).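 Also: MDA-kb2 human breast cancer cells carrying an MMTV luciferase reporter; series mostly up to about 92 µM; nearly all actives have a fitted effect of over 25% in size.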 The essentials: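 Each compound was tested at 15 concentrations on MDA-kb2 cells in the presence of 3.0uM nilutamide. Viability was measured by CellTiter-Fluor fluorescence after a 16 hr incubation at 37C in a CO2-free atmosphere.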

Experiment [10] can be described thus: qHTS assay to identify small molecule agonists of the estrogen receptor beta (ER-beta) signaling pathway - cell viability counter screen (AID 1259380). Also: nearly all actives have a fitted effect of over 30% in size. The essentials:
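Compounds dissolved in DMSO were pin-transferred onto ER-beta-UAS-bla HEK293T cells that had settled 6 hr, and exposure ran 16 hr at 37C. Following the reporter read, CellTiter-Glo luminescence after 30 min at room temperature indicated cytotoxicity.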

Experiment [11] is described as follows: qHTS assay to identify small molecule antagonists of the estrogen receptor beta (ER-beta) signaling pathway - cell viability counter screen (AID 1259382). Also: series mostly up to about 92 µM; nearly all actives have a fitted effect of over 55% in size. The essentials: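 CellTiter-Glo ATP luminescence measured after the LiveBLAzer read in the same wells; ER-beta-UAS-bla HEK293T cells, 16 hr compound treatment with 1nM 17-beta-estradiol agonist at 37C, 5% CO2.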

In experiment [12] the target is Estrogen receptor (Homo sapiens) (UniProt P03372). The experiment can be described thus: qHTS assay to identify small molecule agonists of the estrogen receptor alpha (ER-alpha) signaling pathway in the presence of an antagonist (AID 1259383; calls by dose curve; also: nearly all actives have a fitted effect of over 15% in size; also: potency is read from the fitted curve at half-maximal effect; as to activation: top concentration of the series differs between compounds). The essentials:
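Luminescent ERE-luciferase reporter, VM7Luc4E2 cells (endogenous ER-alpha); 10.0nM ICI-182,780 final; 15-point compound titration; 22hr at 37C; ONE-Glo, 30min RT.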

Experiment [13] is described as follows: qHTS assay to identify small molecule agonists of the estrogen receptor alpha (ER-alpha) signaling pathway in the presence of an antagonist - cell viability counter screen (AID 1259386).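 Also: series mostly up to about 92 µM; cells exposed to compounds for 22 h at 37 °C before the viability read; nearly all actives have a fitted effect of over 30% in size.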 The essentials:
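Using estrogen-depleted VM7Luc4E2 cells, the 15-concentration compound series was applied together with 10.0nM ICI-182,780 and incubated 22hr at 37C/5% CO2. Cell viability was then scored by CellTiter-Fluor.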

Experiment [14] concerns the target Progesterone receptor (Homo sapiens) (UniProt P06401). Briefly: qHTS assay to identify small molecule agonists of the progesterone receptor (PR) signaling pathway (AID 1346784; calls by dose curve; also: nearly all actives have a fitted effect of over 30% in size; also: potency is read from the fitted curve at half-maximal effect). The essentials: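 Seed PR-UAS-bla HEK 293T cells (2% charcoal-stripped FBS), incubate 6 hr at 37C; add compounds in DMSO, 16 hr at 37C; add LiveBLAzer B/G substrate, 2 hr RT; read fluorescence intensity.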

The target in experiment [15] is Estrogen receptor (Homo sapiens) (UniProt P03372). The experiment can be described thus: qHTS assay to identify small molecule antagonists of the estrogen receptor alpha (ER-alpha) signaling pathway using the BG1 cell line in the presence of 0.1 nM 17-beta-estradiol (AID 1259244). Also: nearly all actives have a fitted effect of over 50% in size. The essentials:
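Luciferase signal from VM7Luc4E2 ERE-reporter cells, co-dosed with test compound and 0.1 nM final 17beta-estradiol for 22 h, read with ONE-Glo.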

Experiment [16] deals with Androgen receptor (Homo sapiens) (UniProt P10275). Briefly: qHTS assay to identify small molecule agonists of the androgen receptor (AR) signaling pathway in the presence of an antagonist (AID 1259381; calls by dose curve; also: nearly all actives have a fitted effect of over 15% in size). The essentials: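 Plated MDA-kb2 cells (3,000/well) were pre-incubated 5hr, given nilutamide (3.0uM final) or buffer, then dosed with compounds in DMSO at 15 concentrations. Luciferase activity was quantified by luminescence after 16hr at 37C.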
Sequence of Androgen receptor (Homo sapiens) (P10275 whole entry, looked up): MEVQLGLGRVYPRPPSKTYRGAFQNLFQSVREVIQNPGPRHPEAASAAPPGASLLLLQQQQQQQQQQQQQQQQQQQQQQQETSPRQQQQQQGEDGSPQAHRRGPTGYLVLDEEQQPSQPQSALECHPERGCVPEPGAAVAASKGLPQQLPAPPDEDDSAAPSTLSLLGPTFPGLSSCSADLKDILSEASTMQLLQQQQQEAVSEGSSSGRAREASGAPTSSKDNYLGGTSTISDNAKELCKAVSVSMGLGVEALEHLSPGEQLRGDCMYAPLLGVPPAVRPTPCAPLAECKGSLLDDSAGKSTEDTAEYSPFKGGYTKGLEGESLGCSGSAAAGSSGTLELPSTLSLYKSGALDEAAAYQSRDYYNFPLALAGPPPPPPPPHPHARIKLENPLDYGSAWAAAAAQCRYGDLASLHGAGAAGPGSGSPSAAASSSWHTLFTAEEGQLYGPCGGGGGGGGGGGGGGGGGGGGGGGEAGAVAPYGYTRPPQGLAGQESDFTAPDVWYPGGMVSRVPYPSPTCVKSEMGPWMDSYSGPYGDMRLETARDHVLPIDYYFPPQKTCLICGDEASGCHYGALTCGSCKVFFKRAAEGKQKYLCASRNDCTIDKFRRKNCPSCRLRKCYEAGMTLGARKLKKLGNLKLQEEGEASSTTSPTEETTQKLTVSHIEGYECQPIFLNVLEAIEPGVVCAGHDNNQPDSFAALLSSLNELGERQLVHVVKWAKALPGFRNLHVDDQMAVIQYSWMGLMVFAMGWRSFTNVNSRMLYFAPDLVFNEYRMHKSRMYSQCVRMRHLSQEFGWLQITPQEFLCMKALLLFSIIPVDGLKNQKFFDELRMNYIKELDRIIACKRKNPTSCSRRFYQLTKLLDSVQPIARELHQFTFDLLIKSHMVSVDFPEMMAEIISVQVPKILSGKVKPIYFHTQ

Experiment [17] can be described thus: qHTS assay to identify small molecule agonists or antagonists of the thyroid stimulating hormone receptor (TSHR) signaling pathway - wild type cell line counter screen (AID 1259384; calls by dose curve). The essentials: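 Wild-type HEK293 cells were plated 18 h at 37 C/5% CO2, pin-dosed with compound plus Ro20-1724 medium, held 30 min at room temperature, then given cAMP-d2 and anti-cAMP-cryptate; fluorescence was read after 1 h. Fifteen concentrations, triplicate.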

The target of experiment [18] is Thyrotropin receptor (Homo sapiens) (UniProt P16473). Briefly: qHTS assay to identify small molecule antagonists of the thyroid stimulating hormone receptor (TSHR) signaling pathway (AID 1259385; calls by dose curve; also: nearly all actives have a fitted effect of over 20% in size). The essentials: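 TSHR-HEK293 cells were plated and held 18 h at 37C/5% CO2, then given compound plus Ro20-1724 and stimulated with TSH at 1.5 ng/mL final. After 30 min at room temperature, cAMP was detected with cAMP-d2/anti-cAMP-cryptate (1 h) by fluorescence.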
Sequence of Thyrotropin receptor (Homo sapiens) (P16473 whole entry, looked up): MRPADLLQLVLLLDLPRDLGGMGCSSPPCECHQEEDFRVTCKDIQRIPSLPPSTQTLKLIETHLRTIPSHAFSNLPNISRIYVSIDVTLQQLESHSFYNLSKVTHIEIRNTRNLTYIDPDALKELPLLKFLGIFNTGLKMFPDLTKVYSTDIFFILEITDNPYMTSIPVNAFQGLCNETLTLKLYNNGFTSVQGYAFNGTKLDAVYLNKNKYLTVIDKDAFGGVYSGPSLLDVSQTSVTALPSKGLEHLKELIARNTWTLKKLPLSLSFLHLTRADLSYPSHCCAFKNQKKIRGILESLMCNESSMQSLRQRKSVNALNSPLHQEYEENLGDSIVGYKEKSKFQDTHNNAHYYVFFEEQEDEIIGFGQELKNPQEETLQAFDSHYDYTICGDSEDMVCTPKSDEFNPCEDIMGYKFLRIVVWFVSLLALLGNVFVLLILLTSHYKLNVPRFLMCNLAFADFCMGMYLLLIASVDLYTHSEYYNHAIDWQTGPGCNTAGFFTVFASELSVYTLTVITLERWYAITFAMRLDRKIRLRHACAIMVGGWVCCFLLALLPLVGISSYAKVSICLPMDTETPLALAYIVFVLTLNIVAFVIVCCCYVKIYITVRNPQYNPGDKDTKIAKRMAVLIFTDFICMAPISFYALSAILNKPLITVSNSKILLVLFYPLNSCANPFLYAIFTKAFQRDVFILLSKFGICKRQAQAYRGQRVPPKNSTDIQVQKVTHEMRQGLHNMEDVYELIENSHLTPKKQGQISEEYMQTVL

Experiment [19] concerns the target Progesterone receptor (Homo sapiens) (UniProt P06401). The experiment can be described thus: qHTS assay to identify small molecule antagonists of the progesterone receptor (PR) signaling pathway (AID 1346795; active = well fitted inhibition curve with a large enough effect in the signal ratio in the repeat runs, not every such curve was filed as active; the % refers to the signal ratio). The essentials:
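Screening used a GripTite HEK293T line with PR-responsive UAS-beta-lactamase. Cells were challenged with compound in the presence of 1 nM R5020 final for 16 hr at 37C; B/G FRET substrate, 2 hr room temperature, fluorescence.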

The target in experiment [20] is Estrogen receptor beta (Homo sapiens) (UniProt Q92731). Briefly: qHTS assay to identify small molecule antagonists of the estrogen receptor beta (ER-beta) signaling pathway (AID 1259378; active = well fitted inhibition curve with a large enough effect in the signal ratio in the repeat runs, not every such curve was filed as active; the % refers to the signal ratio). The essentials:
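ER-beta-UAS-bla HEK293T (GripTite) cells in 2% charcoal-stripped FBS medium were preincubated 6 hr at 37C, dosed with compound, then stimulated with 1 nM E2 (final) for 16 hr; beta-lactamase reporter read by B/G FRET fluorescence after 2 hr substrate loading.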

“And” between values parts separate entries of the source, which are not always exact repeats. Equal entries are not always repeated. Records with an inconclusive call do not appear. The source holds several records for some structures; these can differ, active in one and inactive in another. The source made the active and inactive calls. Unless noted, calls follow the shape of the dose curve; as a rule, active = well fitted curve in the direction sought with a large enough effect in the repeat runs; inconclusive = weak or mixed curves; inactive = no such curve, though single readings can be large; an effect the other way counts as inactive or inconclusive.
% is scaled to controls: 0 for no effect and ±100 for the full control effect.

Sequence of Estrogen receptor (Homo sapiens) (P03372 whole entry, looked up): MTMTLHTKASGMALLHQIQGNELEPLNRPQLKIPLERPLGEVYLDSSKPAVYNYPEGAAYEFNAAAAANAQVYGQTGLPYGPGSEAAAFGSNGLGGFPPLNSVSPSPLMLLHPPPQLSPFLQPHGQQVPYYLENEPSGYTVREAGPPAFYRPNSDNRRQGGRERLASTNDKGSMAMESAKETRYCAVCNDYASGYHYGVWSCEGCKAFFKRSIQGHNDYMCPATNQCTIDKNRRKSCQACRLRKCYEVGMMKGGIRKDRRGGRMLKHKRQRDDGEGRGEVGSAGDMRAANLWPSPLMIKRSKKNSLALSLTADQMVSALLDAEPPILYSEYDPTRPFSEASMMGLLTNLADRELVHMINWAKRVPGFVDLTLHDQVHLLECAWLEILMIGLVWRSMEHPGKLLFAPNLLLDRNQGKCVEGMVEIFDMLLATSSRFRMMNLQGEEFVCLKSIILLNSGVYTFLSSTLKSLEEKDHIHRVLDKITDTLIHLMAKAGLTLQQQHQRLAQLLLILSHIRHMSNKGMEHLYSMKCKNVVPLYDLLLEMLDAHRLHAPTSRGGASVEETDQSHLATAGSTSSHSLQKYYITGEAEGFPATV
Sequence of Progesterone receptor (Homo sapiens) (P06401 whole entry, looked up): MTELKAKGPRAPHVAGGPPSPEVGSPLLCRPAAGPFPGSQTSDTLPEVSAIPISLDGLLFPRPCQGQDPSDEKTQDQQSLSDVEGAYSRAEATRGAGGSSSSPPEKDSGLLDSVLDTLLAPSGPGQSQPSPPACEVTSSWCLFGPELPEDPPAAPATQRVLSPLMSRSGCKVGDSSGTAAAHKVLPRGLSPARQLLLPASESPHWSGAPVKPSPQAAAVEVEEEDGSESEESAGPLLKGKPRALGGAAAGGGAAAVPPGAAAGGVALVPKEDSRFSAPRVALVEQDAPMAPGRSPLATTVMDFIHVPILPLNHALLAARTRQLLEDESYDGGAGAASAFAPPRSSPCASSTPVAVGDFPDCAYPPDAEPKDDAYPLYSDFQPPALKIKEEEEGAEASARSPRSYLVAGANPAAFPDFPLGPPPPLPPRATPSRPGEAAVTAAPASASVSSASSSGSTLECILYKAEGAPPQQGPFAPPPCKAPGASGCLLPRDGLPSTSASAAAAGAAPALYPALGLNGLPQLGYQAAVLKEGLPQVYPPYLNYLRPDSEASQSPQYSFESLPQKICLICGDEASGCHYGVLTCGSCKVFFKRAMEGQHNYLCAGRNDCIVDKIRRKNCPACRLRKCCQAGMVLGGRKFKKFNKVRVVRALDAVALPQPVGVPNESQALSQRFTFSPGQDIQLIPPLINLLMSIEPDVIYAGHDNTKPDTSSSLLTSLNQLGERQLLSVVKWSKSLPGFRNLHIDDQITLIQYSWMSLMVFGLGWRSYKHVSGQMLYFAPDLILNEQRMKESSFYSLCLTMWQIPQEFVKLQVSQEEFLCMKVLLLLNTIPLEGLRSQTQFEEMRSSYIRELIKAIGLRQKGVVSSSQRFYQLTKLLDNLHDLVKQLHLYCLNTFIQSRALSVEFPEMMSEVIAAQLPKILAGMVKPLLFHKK

Turning to `CCc1ccc(CCOc2ccc(CC3SC(=O)NC3=O)cc2)nc1` (stereo not given), the outcome in experiment [1], in experiment [3] and in experiment [6] was inactive. Besides, the Potency result in experiment [2], in experiment [4], in experiment [5], in experiment [7], in experiment [8] and in experiment [9] was “inactive” in each case. Further, the Potency result in experiment [10], in experiment [11], in experiment [12], in experiment [13] and in experiment [14] was “inactive” in each case.

As to `CCc1cccc(C)c1N`, the Potency result in experiment [15], in [2], in experiment [4], in experiment [5], in [7] and in experiment [9] was “inactive” each time. Moreover, the Potency entry in experiment [10], in experiment [16], in experiment [11], in [12], in experiment [18] and in experiment [13] was “inactive” each time. The Potency result in experiment [14] and in experiment [19] was “inactive” throughout. The compound was called inactive in experiment [3], in experiment [6] and in experiment [17].

Take `CCCCCCCCCCCCS`: the Potency result in experiment [15], in experiment [2], in [4], in experiment [5], in experiment [7] and in experiment [8] was “inactive” in each case. Besides, the Potency entry in experiment [9], in experiment [10], in experiment [11], in [12], in [13] and in [14] was “inactive” in each case. Further, the Potency entry in [19] is “inactive”. The outcome in experiment [3], in experiment [6] and in experiment [17] was inactive.

For the compound `CCN(CC)CCCC(C)Nc1ccnc2cc(Cl)ccc12` (stereo not given), the activity change, negative = inhibition in experiment [15] is 35.5% [at 8.39 µM] (inactive) and -0.903% [at 19 µM] (inactive); in [2] it was 5.21% [at 8.39 µM] (inactive) and -11.7% [at 19 µM] (inactive); in [7], -20.4% [at 8.39 µM] (inactive). The compound was classed as inactive in experiment [1]. Also, the activity change, negative = cytotoxicity was 1.29% [at 8.39 µM] (inactive) and -0.194% [at 19 µM] (inactive) in experiment [3]; -10.8% [at 8.39 µM] (inactive) in [9]; -12.8% [at 8.39 µM] (inactive) and -6.59% [at 19 µM] (inactive) in experiment [10]; -20.4% [at 8.39 µM] (inactive) and -8.86% [at 19 µM] (inactive) in experiment [11]. Moreover, in [4], the viability change, negative = cytotoxic was 4.99% [at 8.39 µM] (inactive) and -9.75% [at 19 µM] (inactive). Also, the Potency was 5800 nM (active) in [7] and 119 nM (active) in [14]. Also, the activation in experiment [8] was 1.76% [at 8.39 µM] (inactive) and 0.415% [at 19 µM] (inactive); in [12], -0.124% [at 8.39 µM] (inactive) and -1.51% [at 19 µM] (inactive); in experiment [14], -0.551% [at 19 µM] (inactive).

`Fc1ccc(Br)cc1`: the Potency entry in [15], in experiment [2], in experiment [4], in experiment [5], in experiment [7] and in [9] was “inactive” throughout. The Potency result in experiment [10], in [11], in [13], in experiment [14] and in experiment [19] was “inactive” each time. The result in [3], in experiment [6] and in experiment [17] was inactive. Besides, in experiment [12], the Potency is 61.8 µM (active) and inactive.

For the compound `CC(=O)Nc1cccc(O)c1`, the Potency result in experiment [15], in experiment [2], in [4], in [7], in experiment [8] and in experiment [9] was “inactive” throughout. The Potency result in experiment [10], in experiment [11], in experiment [12], in [18] and in [13] was “inactive” in each case. The compound was classed as inactive in experiment [1], in [3], in experiment [6] and in experiment [17]. Moreover, in experiment [14], the Potency is 24.2 µM (active) and inactive.

As to `O=C(O)CCCCCCCCCCC(=O)O`, the Potency result in experiment [15], in experiment [4], in experiment [5], in experiment [7], in experiment [9] and in [10] was “inactive” in each case. In addition, the Potency entry in [11], in experiment [12], in [18], in [13], in experiment [14] and in experiment [19] was “inactive” in each case. Moreover, the Potency in [2] is 21.9 µM (active) and 21.7 µM (active). Besides, the call in [3], in [6] and in experiment [17] was inactive.

As to `CCCCCCCCCCCCCCO`, the Potency entry in [15], in experiment [2], in experiment [4], in experiment [7], in experiment [8] and in experiment [20] was “inactive” throughout. In addition, the Potency entry in experiment [9], in experiment [10], in experiment [11], in [12], in experiment [18] and in experiment [13] was “inactive” in each case. The Potency result in [14] and in experiment [19] was “inactive” throughout. The result in [3], in experiment [6] and in [17] was inactive.

Source of the values: PubChem BioAssay (Tox21).
